Among all 310,000 compounds or so, about 1,200 (0.39%) were called active. No rule for the calls is given here. The list is a sample of the results. Results with a measured potency or affinity are listed apart.

Chain of Large T antigen (Simian virus 40) (P03070 whole entry, looked up): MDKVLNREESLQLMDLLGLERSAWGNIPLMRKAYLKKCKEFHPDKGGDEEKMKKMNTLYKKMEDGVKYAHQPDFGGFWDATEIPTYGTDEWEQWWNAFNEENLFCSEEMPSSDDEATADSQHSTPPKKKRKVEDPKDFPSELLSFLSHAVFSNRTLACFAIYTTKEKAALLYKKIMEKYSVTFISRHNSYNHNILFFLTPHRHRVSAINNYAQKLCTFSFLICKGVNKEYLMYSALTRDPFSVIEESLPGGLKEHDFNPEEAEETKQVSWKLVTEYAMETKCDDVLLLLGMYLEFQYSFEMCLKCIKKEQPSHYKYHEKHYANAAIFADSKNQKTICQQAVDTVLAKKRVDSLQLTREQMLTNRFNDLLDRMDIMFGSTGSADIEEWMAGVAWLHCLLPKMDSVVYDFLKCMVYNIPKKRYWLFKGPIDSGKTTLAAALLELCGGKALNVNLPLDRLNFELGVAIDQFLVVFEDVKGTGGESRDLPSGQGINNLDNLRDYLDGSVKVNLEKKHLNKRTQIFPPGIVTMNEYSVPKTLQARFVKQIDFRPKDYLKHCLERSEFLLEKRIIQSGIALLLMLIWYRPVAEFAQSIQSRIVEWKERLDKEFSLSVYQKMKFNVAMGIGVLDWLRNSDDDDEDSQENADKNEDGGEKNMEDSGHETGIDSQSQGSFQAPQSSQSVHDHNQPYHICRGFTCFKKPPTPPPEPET

The assay has as its target Large T antigen (Simian virus 40) (UniProt P03070). The experiment in a line: TAg ATPase/helicase activity blockers – biochemical (AID 1903). The note with it: SV40 large T antigen ATPase/helicase inhibition assay; at 20 µM; stronger effect = higher value.
As usually defined, the inhibition is the drop in the measured response relative to a control, in per cent. As to `O=C(NCCCN1CCOCC1)c1cccc(NC(=O)c2ccccc2)c1`, the inhibition is 8.5% (inactive).

Consider `Cc1cc(C)n(Cc2ccc(NC(=O)c3c([N+](=O)[O-])c(C)nn3C)cc2)n1`, for which the inhibition was 21.7% (inactive).

`Cn1ccnc1/C(=N\NC(=O)c1ccccc1)c1cccc([N+](=O)[O-])c1`: the inhibition was 17.9% (inactive).

For the compound `Cc1nc2nc(C)c(CCC(=O)O)c(C)n2n1`, the inhibition is 8.37% (inactive).

For the compound `CCCCC(CC)C(=O)Nc1ccc(C)c(O)c1` (configuration not stated), the inhibition is 1.23% (inactive).

Consider `CCOc1ccc(S(=O)(=O)n2cnc3ccccc32)cc1`, for which the inhibition is 12.2% (inactive).

For the compound `CCCc1cc2c(=O)n(NC(=O)c3nn(C)cc3[N+](=O)[O-])c(C)nc2s1`, the inhibition was 15.2% (inactive).

As to `CCCCOP(=O)(c1ccc(N(C)C)cc1)C(O)c1cccnc1` (configuration not stated), the inhibition was 7.96% (inactive).

On to `Cc1ccc(C(=O)NCc2ccncc2)cc1S(=O)(=O)Nc1cccc(C)c1C`, for which the inhibition is 2.57% (inactive).

Take `COc1ccc(NC(=O)COC(=O)Cn2nnc3ccccc32)cc1`: the inhibition was 12.6% (inactive).

For `O=C(COC(=O)Cn1nnc2ccccc21)Nc1ccccc1Br`, the inhibition is 7.03% (inactive).

In the case of `O=C(NC1CCCC1)C1CCCN(S(=O)(=O)c2cnc[nH]2)C1` (configuration not stated), the inhibition was 5.21% (inactive).

Take `CCOC(=O)c1ccc(NC2c3ccccc3C(=O)N2c2ccccn2)cc1` (configuration not stated): the inhibition is 0.465% (inactive).

With `O=C(CC1SC(=O)N(c2ccccc2)C1=O)Nc1ccccc1` (configuration not stated), the inhibition was 38.4% (inactive).

Consider `Cc1ccccc1NC(=O)CC1SC(=O)N(c2ccccc2)C1=O` (configuration not stated), for which the inhibition is 14% (inactive).

As for `CO/N=C/C(=N\Nc1cc(OC)cc(OC)c1)C(=O)c1ccccc1`, the inhibition was 9.31% (inactive).

Take `CCc1ccc(CNc2ccc3c(c2)ncn3CC)cc1`: the inhibition was 24.4% (inactive).

For `CCN(CC)c1ccc(CNc2ccc3c(c2)ncn3CC)cc1`, the inhibition was 32.3% (inactive).

Regarding `CCn1cnc2cc(NCc3ccc(C)cc3)ccc21`, the inhibition is 35.2% (inactive).

As for `Cc1ccc(CNc2ccc3c(c2)ncn3C(C)(C)C)cc1`, the inhibition was 21.9% (inactive).

On to `CCc1ccc(CNc2ccc3c(c2)ncn3C)cc1`, for which the inhibition is 22.1% (inactive).

Take `CN(C)c1ccc(CNc2ccc3c(c2)ncn3C(C)(C)C)cc1`: the inhibition was 37.9% (inactive).

For `Cc1nc2cc(-c3sccc3-n3cccc3)nn2c(C)c1C`, the inhibition is 5.6% (inactive).

For `Cc1ccc(NS(=O)(=O)c2ccc(CCC(=O)NCc3cccnc3)cc2)cc1`, the inhibition was 7.61% (inactive).

For `COC(=O)c1ccc(COc2cccc3c2CCN(Cc2ccccc2)C3=O)o1`, the inhibition was 4.93% (inactive).

Turning to `Brc1ccc2[nH]c3c(NCc4ccccn4)ncnc3c2c1`, the inhibition was 4.68% (inactive).

As for `O=C(Nc1ccccc1)N(Cc1ccccc1)C1=NCCS1`, the inhibition was 5.16% (inactive).

Turning to `O=C(O)COc1ccccc1/C=N/NC(=O)CN1CCN(Cc2ccccc2Cl)CC1`, the inhibition is 2.27% (inactive).

On to `CCOC(=O)c1c(NC(=O)/C=C\C(=O)O)sc(C)c1-c1ccccc1`, for which the inhibition was 12.2% (inactive).

Take `CCOC(=O)c1c(NC(=O)/C=C/C(=O)O)sc(C)c1-c1ccc(Cl)cc1`: the inhibition is 47.5% (inactive).

Turning to `CC(C)c1ccc(Nc2nc(Cl)nc(NCc3ccco3)n2)cc1`, the inhibition is 23.9% (inactive).

Regarding `Cc1ccc2[nH]c(=O)c(-c3nc4ccccn4c3NCc3ccco3)cc2c1`, the inhibition is 26% (inactive).

As to `CCOC(=O)CNc1c(-c2ccc(Cl)cc2)nc2cnccn12`, the inhibition is 14.1% (inactive).

In the case of `CCOC(=O)CNc1c(-c2ccc(OC)cc2)nc2ccc(Cl)cn12`, the inhibition is 19.4% (inactive).

`COCCNc1c(-c2ccc(O)cc2)nc2ccc(Cl)cn12`: the inhibition was 25.7% (inactive).

Turning to `OCCNc1nc(Cl)nc(NCc2ccco2)n1`, the inhibition is 3.58% (inactive).

Regarding `CCOC(=O)CNc1c(-c2ccccc2)nc2ccc(Cl)cn12`, the inhibition was 13.6% (inactive).

As to `O=C(Nc1c(-c2ccccc2)nc2ccccn12)c1ccco1`, the inhibition is 19.3% (inactive).

In the case of `Cc1ccc(CCNC(=O)C2CCCN(S(=O)(=O)c3cccc4nsnc34)C2)cc1` (configuration not stated), the inhibition was 4.61% (inactive).

Take `CN(C)/C=C/C(=O)c1ccc(Cl)c([N+](=O)[O-])c1`: the inhibition is 11.3% (inactive).

In the case of `Cc1ccc(-n2nnnc2SCC(=O)Nc2ccc(N3CCN(C)CC3)cc2)c(C)c1`, the inhibition is 17.6% (inactive).

`COc1ccc2[nH]cc(C(=O)CN3CCCCC3)c2c1`: the inhibition is 20.3% (inactive).

Take `O=C(NCCC1=CCCCC1)Nc1ccc2nsnc2c1`: the inhibition was -1.37% (inactive).

Turning to `Cn1c(N)c(C(=O)COC(=O)c2ccc(S(=O)(=O)N3CCCCC3)cc2)c(=O)n(C)c1=O`, the inhibition is 2.82% (inactive).

As to `CCc1noc(C)c1C(=O)Nc1nnc(C2CCCCC2)s1`, the inhibition was 16% (inactive).

Regarding `COC(=O)c1c([N+](=O)[O-])c(OC)c(OC)c(OC)c1[N+](=O)[O-]`, the inhibition was 2.68% (inactive).

In the case of `COC(=O)[C@H](CCSC)NS(=O)(=O)c1ccccc1Br`, the inhibition was 24.3% (inactive).

With `Cc1cccc(NC(=O)c2ccc(NC(=O)CC3SC(N4CCCC4)=NC3=O)cc2)n1` (configuration not stated), the inhibition is 12.5% (inactive).

For `CC1CCCN(S(=O)(=O)c2ccc(CN3C(=O)c4cccnc4C3=O)cc2)C1` (configuration not stated), the inhibition was 9.07% (inactive).

With `CCN1C(=O)/C(=C\c2ccco2)C(C(=O)OC)=C1C`, the inhibition is 8.18% (inactive).

For `CCc1ccc(N2NC(=O)/C(=C/C=C/c3ccco3)C2=O)cc1`, the inhibition was 22.1% (inactive).

Consider `CC(C)CN1C(=O)/C(=C/c2ccco2)NC1=S`, for which the inhibition is 19.9% (inactive).

With `O=C1NN(c2ccc(F)cc2)C(=O)/C1=C\C=C\c1ccco1`, the inhibition was 19.7% (inactive).

For `Cc1cccc(N=C2NC(=O)/C(=C/C=C/c3ccco3)S2)c1C`, the inhibition was 5.68% (inactive).

For the compound `CCCCn1c(N)c(N(CC)C(=O)/C=C/c2ccco2)c(=O)[nH]c1=O`, the inhibition is 5.15% (inactive).

As for `Cc1csc2nc(CSc3nc4ccccc4o3)c(Br)n12`, the inhibition is 1.48% (inactive).

Consider `Cc1c[n+]([O-])n(-c2ccc(C(=O)O)cc2)n1`, for which the inhibition is 2.23% (inactive).

For the compound `O=C(c1cc(=O)c2ccccc2o1)N1CCN(c2cccc(Cl)c2)CC1`, the inhibition is 8.8% (inactive).

`CC(=O)c1cccc(NS(=O)(=O)N2CCOCC2)c1`: the inhibition is 9.29% (inactive).

In the case of `O=C(CCCc1ccccc1)Nc1cccnc1Cl`, the inhibition is 10% (inactive).

Turning to `O=[N+]([O-])c1cccc(CN2CCN(c3cccc4[nH]ccc34)CC2)c1`, the inhibition is 27.1% (inactive).

Take `O=C(c1c(Cl)cccc1Cl)N1CCN(c2cccc3[nH]ccc23)CC1`: the inhibition was 23.6% (inactive).

On to `Cc1ccc(S(=O)(=O)N2CCC(C(=O)NNC(=O)c3ccc(F)cc3)CC2)cc1`, for which the inhibition is 7.95% (inactive).

For `Cc1ccc(C)c(CSc2nnc(-c3ccccn3)n2N)c1`, the inhibition was 4.69% (inactive).

For `COc1ccccc1-n1c(=O)c2c3c(sc2n2c(=S)[nH]nc12)CCC3`, the inhibition was 30.3% (inactive).

With `Cc1nnc2n(-c3ccccc3)c(=O)c3c4c(sc3n12)CCCC4`, the inhibition was 4.53% (inactive).

As for `Cc1cccc(-n2c(=O)c3c4c(sc3n3c(=S)[nH]nc23)CCC4)c1`, the inhibition was 34.1% (inactive).

Regarding `COc1ccc(-n2c(=O)c3c4c(sc3n3c(=S)[nH]nc23)CCCC4)cc1`, the inhibition is 2.8% (inactive).

`CCSc1nnc2n(-c3ccc(OC)cc3)c(=O)c3c4c(sc3n12)CCCC4`: the inhibition is 2.78% (inactive).

Turning to `CSc1nnc2n(-c3ccccc3)c(=O)c3c4c(sc3n12)CCC4`, the inhibition was 3.42% (inactive).

On to `COc1ccccc1C1(O)C(=O)Nc2ccc(C)cc21` (configuration not stated), for which the inhibition was 9.43% (inactive).

With `CS(=O)(=O)N1CCN(c2ncnc3c2cnn3-c2ccccc2)CC1`, the inhibition was 1.55% (inactive).

On to `CC1=CC(=C(C#N)C#N)C=C(C)N1CCN1CCN(C(=O)Nc2ccc(Cl)c(Cl)c2)CC1`, for which the inhibition was 3.99% (inactive).

As for `Cc1ccc(C)n1-c1sc2c(c1C#N)CCCC2`, the inhibition was 7.49% (inactive).

`Cc1cc(/C=C2/NC(=O)NC2=O)c(C)n1-c1sc2c(c1C#N)CCCC2`: the inhibition was 17.3% (inactive).

As for `CCOC(=O)N1CCC(N2CCN(S(=O)(=O)c3ccc(OC)cc3)CC2)CC1`, the inhibition is 4.73% (inactive).

With `COc1ccc(OC)c(-n2c(SCC(=O)Nc3cc(C)on3)nnc2-c2c[nH]c3ccccc23)c1`, the inhibition was -1.81% (inactive).

For the compound `CCN1CC2([N+](=O)[O-])CC=C(OC)C([N+](=O)[O-])(C1)C2` (configuration not stated), the inhibition is -0.47% (inactive).

On to `N#CCn1c(Cc2ccccc2)nc2ccccc2c1=O`, for which the inhibition was 10.6% (inactive).

Regarding `CN(C)Cc1nc2ccccc2c(=O)n1CC#N`, the inhibition is 8.3% (inactive).

In the case of `O=Cc1cn(-c2ccccc2)nc1-c1ccc(F)cc1`, the inhibition was 3.65% (inactive).

Turning to `Cc1ccc2c(c1)N(C(=O)CCC(=O)N1CCCCC1)CCO2`, the inhibition was 9.22% (inactive).

`COc1ccc(-c2cc(-c3ccco3)[nH]c(=O)c2C#N)cc1`: the inhibition is 33.2% (inactive).

With `N#Cc1c(-c2ccccc2)cc(-c2ccccc2)[nH]c1=O`, the inhibition was -4.42% (inactive).

`COc1ccc(-c2cc(-c3ccco3)[nH]c(=O)c2C#N)cc1OC`: the inhibition is 33.5% (inactive).

Regarding `N#Cc1c(-c2cccc(Br)c2)cc(-c2ccco2)[nH]c1=O`, the inhibition is 4.79% (inactive).

With `O=C(NCCN1CCCCCC1)C1CCC(CNS(=O)(=O)c2cccc3cccnc23)CC1` (configuration not stated), the inhibition is 10.5% (inactive).

Turning to `CCCN1CCN(CCCNC(=O)CCN2C(=O)COc3ccccc32)CC1`, the inhibition was 15.1% (inactive).

For `COc1ccc(CCNC(=O)Cn2cnc3scc(-c4ccccc4)c3c2=O)cc1OC`, the inhibition is 5.46% (inactive).

For `Cn1nc(C(=O)Nc2ccc(S(=O)(=O)N3CCCC3)cc2)ccc1=O`, the inhibition is 0.66% (inactive).

On to `Cc1ccc(C(=O)Nc2ccncc2)cc1[N+](=O)[O-]`, for which the inhibition is 13% (inactive).

Take `Cc1ccc(N=Nc2c(N)n[nH]c2N)cc1`: the inhibition is 25% (inactive).

Turning to `Nc1n[nH]c(N)c1N=Nc1ccc(F)cc1`, the inhibition is 13.8% (inactive).

For `COc1cc2[nH]c3c(=O)n4c(nc3c2cc1OC)SCCC4`, the inhibition is 7.73% (inactive).

Turning to `Cc1cccc(NNC(=O)C2CCC2)c1`, the inhibition is 10.2% (inactive).

On to `N#Cc1c(NC(=O)c2ccco2)sc2c1CCC2`, for which the inhibition was 28.5% (inactive).

As to `N#Cc1c(NC(=O)/C=C/c2ccco2)sc2c1CCCC2`, the inhibition is 11.5% (inactive).
